From PubChem BioAssay (Tox21) come the findings set out here.

The nature of assay [1]: qHTS assay for small molecule agonists of the p53 signaling pathway (AID 651631; calls by dose curve; further: nearly all actives have a fitted effect of over 15% in size). In outline:
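Beta-lactamase reporter activity under p53 response elements was quantified in HCT-116 cells by FRET fluorescence, following 16 h incubation with test compounds at 37 °C and 2 h substrate development at room temperature.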
Background: Quantitative high-throughput screening tests each substance at several concentrations.

Assay [2] has as its target Glucocorticoid receptor (Homo sapiens) (UniProt P04150). The experiment in a line: qHTS assay to identify small molecule antagonists of the glucocorticoid receptor (GR) signaling pathway (AID 720692; active means well fitted inhibition curve with a large enough effect in the signal ratio in the repeat runs, not every such curve was filed as active; inconclusive means weak or mixed curves, or effect the other way; inactive means no such curve, though single readings can be large or run the other way; the % refers to the signal ratio; further: potency means the concentration at half of the fitted maximal effect). The essentials:
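Fluorescence from cleaved LiveBLAzer B/G FRET substrate reports GRE-driven beta-lactamase in HeLa cells; compounds are tested against 5 nM dexamethasone (final) over 18 h at 37 C, substrate incubation 2 h at room temperature.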

Assay [3] has as its target Estrogen receptor (Homo sapiens) (UniProt P03372). The assay is described as follows: qHTS assay to identify small molecule antagonists of the estrogen receptor alpha (ER-alpha) signaling pathway (AID 743069; active means well fitted curve in the direction sought with a large enough effect in the signal ratio in the repeat runs, not every such curve was filed as active; inconclusive means weak or mixed curves, or effect the other way; inactive means no such curve, though single readings can be large or run the other way; the % refers to the signal ratio; further: potency means the concentration at half of the fitted maximal effect). In outline:
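Reporter cells (ER-alpha-bla, HEK293 background) are conditioned overnight in stripped-serum medium (2% charcoal-stripped FBS). Compound and 17beta-estradiol exposure runs 18 hr at 37C, 5% CO2.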

Assay [4] has as its target Nuclear receptor subfamily 1 group I member 2 (Rattus norvegicus) (UniProt Q9R1A7). The assay is described as follows: Rat pregnane X receptor (rPXR) activation by small molecules, qHTS assay (AID 1346983). Further: nearly all actives have a fitted effect of over 20% in size. The note with it: rPXR luciferase reporter cells, One-Glo luminescence, 24 h; max activation: hits give high values. The essentials: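 Cell-based rPXR activation assay: rPXR cells, 2,000 per well, rested 5hr at 37 C, then exposed to compounds in DMSO for 24 hr at 37 C. Luciferase activity read by One-Glo luminescence after 30 min at room temperature.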

In assay [5] the target is Nuclear receptor subfamily 1 group I member 2 (Homo sapiens) (UniProt O75469). The assay is described as follows: Human pregnane X receptor (PXR) activation by small molecules, qHTS assay (AID 1346985). Further: nearly all actives have a fitted effect of over 40% in size. Further: potency means the concentration at half of the fitted maximal effect. The essentials: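 DPX-2 cells (HepG2 co-transfected with a PXR response element and a CYP3A4-promoter luciferase construct) were seeded at 2,000 per well, rested 5 hr at 37C, then exposed to DMSO-dissolved compounds for 24 hr. Activation was read as luciferase luminescence.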

A short description of assay [6]: qHTS assay for small molecule disruptors of the mitochondrial membrane potential (AID 720635). Further: potency means the concentration at half of the fitted maximal effect. The essentials:
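HepG2 cells exposed to compound 1 hr at 37C, then Mito-MPS dye 30 min. Ratio read of aggregate (540/590 nm) versus monomer (490/535 nm) fluorescence.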

For assay [7], the target named is Androgen receptor (Homo sapiens) (UniProt P10275). The assay is described as follows: qHTS assay to identify small molecule antagonists of the androgen receptor (AR) signaling pathway (AID 743035; active means well fitted inhibition curve with a large enough effect in the signal ratio in the repeat runs, not every such curve was filed as active; inconclusive means weak or mixed curves, or effect the other way; inactive means no such curve, though single readings can be large or run the other way; the % refers to the signal ratio; further: potency means the concentration at half of the fitted maximal effect). In outline:
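Cell line: GeneBLAzer AR-UAS-bla GripTite (HEK293). Stimulus: R1881 added after compound. Exposure: 16 h, 37C, 5% CO2. Readout: LiveBLAzer B/G FRET fluorescence after 2 h at room temperature.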

For assay [8] the target is unchanged. The assay is described as follows: qHTS assay to identify small molecule agonists of the androgen receptor (AR) signaling pathway (AID 743036; active means well fitted activation curve with a large enough effect in the signal ratio in the repeat runs, with a control signal flat, not every such curve was filed as active; inconclusive means weak or mixed curves, or effect the other way; inactive means no such curve, though single readings can be large or run the other way; the % refers to the signal ratio; further: potency means the concentration at half of the fitted maximal effect). The essentials:
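Following a 4 h settling period, AR-UAS-bla HEK293 cells were dosed with compounds for 16 h at 37C. A 2 h room-temperature incubation with LiveBLAzer B/G FRET substrate preceded the fluorescence measurement.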

For assay [9] the target is unchanged. The assay is described as follows: qHTS assay to identify small molecule agonists of the androgen receptor (AR) signaling pathway using the MDA cell line (AID 743040; further: nearly all actives have a fitted effect of over 20% in size; further: potency means the concentration at half of the fitted maximal effect). The essentials:
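Human breast carcinoma MDA-kb2 reporter cells (MMTV-luc, AR/GR elements) were treated for 16 h at 37C in 0% CO2 following a 5 h settling period. Signal was quantified by ONE-Glo luminescence.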

Assay [10] has the same target. The assay is described as follows: qHTS assay to identify small molecule antagonists of the androgen receptor (AR) signaling pathway using the MDA cell line (AID 743042; further: nearly all actives have a fitted effect of over 55% in size; further: potency means the concentration at half of the fitted maximal effect). The essentials: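 MDA-kb2 breast carcinoma cells carrying MMTV-luciferase (AR/GR responsive) were co-treated with compounds and the agonist R1881 for 16 h at 37C. Inhibition read as ONE-Glo luminescence; CellTiter-Fluor fluorescence measured in parallel for cytotoxicity.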

Assay [11] deals with Acetylcholinesterase (Homo sapiens) (UniProt P22303). The assay is described as follows: Acetylcholinesterase (AChE) small molecule antagonists: enzyme-based qHTS assay with human liver microsomes (AID 1347399; calls by dose curve; further: nearly all actives have a fitted effect of over 60% in size). The following applies: Potency: qHTS inhibition; outcome: qHTS inhibition. In outline:
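Recombinant human AChE (50 mU/mL in the enzyme mix) and human liver microsomes (0.25 mg/mL final) were preincubated with compound and NADPH (0.25 mg/mL final) for 30 min at 37 C. Acetylthiocholine/DTNB was then added; thiocholine was read colorimetrically after 10 min at room temperature.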

Several values for one entry are separate records, joined by “and”; a condition that tells them apart may be missing. Equal values may be shown once. Values without a mark were called inactive. Activity calls are given as the source filed them. Unless noted, the call rests on the fitted dose curve; in most records, active means well fitted curve in the direction sought with a large enough effect in the repeat runs; inconclusive means weak or mixed curves; inactive means no such curve, though single readings can be large; an effect the other way counts as inactive or inconclusive.
On the % scale 0 is the no-effect control and ±100 the full control effect.

Chain of Estrogen receptor (Homo sapiens) (P03372 whole entry, looked up): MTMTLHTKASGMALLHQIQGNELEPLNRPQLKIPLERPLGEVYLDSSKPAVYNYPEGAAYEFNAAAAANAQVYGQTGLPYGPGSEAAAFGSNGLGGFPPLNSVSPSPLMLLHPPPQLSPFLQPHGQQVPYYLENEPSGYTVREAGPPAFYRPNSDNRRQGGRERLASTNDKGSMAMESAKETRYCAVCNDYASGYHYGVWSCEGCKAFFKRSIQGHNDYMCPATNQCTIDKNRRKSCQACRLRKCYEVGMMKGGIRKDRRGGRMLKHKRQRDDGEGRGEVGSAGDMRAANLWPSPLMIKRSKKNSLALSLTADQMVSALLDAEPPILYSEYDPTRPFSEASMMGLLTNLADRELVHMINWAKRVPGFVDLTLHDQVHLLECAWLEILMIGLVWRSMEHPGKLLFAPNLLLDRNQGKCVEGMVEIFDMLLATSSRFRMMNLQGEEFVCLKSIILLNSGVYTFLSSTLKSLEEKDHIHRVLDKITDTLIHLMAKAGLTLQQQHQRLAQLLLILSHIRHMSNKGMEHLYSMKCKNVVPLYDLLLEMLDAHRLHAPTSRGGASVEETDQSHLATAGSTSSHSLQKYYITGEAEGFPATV
Chain of Nuclear receptor subfamily 1 group I member 2 (Rattus norvegicus) (Q9R1A7 whole entry, looked up): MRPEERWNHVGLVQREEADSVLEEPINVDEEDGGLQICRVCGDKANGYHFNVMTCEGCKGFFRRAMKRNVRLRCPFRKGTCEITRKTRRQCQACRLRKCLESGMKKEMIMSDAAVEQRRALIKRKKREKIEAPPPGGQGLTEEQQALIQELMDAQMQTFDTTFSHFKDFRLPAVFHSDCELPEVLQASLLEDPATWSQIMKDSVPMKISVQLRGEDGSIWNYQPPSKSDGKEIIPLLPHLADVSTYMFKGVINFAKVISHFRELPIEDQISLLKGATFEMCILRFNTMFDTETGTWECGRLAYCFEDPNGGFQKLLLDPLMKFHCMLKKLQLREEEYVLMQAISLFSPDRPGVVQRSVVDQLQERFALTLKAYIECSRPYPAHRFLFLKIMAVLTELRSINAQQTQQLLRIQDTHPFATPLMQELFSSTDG
Chain of Androgen receptor (Homo sapiens) (P10275 whole entry, looked up): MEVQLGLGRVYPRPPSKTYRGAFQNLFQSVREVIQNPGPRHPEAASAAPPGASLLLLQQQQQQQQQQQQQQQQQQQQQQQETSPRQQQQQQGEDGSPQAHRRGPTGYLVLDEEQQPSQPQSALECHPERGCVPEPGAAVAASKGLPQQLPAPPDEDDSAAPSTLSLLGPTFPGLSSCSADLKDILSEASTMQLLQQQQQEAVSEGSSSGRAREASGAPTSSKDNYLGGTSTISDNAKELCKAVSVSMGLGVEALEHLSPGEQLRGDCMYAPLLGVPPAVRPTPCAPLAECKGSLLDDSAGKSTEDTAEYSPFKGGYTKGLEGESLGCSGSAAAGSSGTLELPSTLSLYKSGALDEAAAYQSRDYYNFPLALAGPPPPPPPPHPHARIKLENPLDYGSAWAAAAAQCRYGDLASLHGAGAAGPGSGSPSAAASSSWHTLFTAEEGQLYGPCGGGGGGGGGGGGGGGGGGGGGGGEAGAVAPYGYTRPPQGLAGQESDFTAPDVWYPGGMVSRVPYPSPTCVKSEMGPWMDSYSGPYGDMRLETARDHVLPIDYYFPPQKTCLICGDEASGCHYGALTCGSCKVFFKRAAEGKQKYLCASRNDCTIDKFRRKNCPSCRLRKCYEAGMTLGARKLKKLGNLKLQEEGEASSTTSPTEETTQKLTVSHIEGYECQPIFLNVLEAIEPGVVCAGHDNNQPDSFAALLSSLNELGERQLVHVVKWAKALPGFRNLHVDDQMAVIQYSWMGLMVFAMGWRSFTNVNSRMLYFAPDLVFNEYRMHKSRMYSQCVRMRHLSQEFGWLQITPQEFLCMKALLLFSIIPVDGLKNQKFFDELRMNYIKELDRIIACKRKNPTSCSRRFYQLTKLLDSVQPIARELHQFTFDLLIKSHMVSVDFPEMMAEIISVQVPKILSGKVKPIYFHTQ
Chain of Glucocorticoid receptor (Homo sapiens) (P04150 whole entry, looked up): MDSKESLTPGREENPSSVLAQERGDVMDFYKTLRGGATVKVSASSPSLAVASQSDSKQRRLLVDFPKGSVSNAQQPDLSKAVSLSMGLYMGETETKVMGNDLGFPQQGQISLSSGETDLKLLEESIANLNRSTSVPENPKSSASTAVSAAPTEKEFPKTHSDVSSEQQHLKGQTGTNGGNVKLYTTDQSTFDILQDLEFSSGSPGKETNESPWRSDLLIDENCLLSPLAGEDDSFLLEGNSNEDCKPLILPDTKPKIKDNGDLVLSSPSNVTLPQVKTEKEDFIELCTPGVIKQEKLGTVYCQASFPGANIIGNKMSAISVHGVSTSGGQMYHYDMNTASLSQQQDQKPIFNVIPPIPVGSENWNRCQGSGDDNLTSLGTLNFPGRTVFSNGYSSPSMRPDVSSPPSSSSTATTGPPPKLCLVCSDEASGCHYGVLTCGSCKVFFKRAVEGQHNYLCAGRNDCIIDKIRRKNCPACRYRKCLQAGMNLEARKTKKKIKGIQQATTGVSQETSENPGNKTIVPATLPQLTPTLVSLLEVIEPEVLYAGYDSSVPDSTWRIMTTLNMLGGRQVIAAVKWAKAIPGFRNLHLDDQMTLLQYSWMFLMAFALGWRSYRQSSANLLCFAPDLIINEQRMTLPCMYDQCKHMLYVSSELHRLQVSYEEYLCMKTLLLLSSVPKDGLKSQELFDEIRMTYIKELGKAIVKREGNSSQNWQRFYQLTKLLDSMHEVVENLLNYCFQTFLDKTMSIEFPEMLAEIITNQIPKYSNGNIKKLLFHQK
Chain of Acetylcholinesterase (Homo sapiens) (P22303 whole entry, looked up): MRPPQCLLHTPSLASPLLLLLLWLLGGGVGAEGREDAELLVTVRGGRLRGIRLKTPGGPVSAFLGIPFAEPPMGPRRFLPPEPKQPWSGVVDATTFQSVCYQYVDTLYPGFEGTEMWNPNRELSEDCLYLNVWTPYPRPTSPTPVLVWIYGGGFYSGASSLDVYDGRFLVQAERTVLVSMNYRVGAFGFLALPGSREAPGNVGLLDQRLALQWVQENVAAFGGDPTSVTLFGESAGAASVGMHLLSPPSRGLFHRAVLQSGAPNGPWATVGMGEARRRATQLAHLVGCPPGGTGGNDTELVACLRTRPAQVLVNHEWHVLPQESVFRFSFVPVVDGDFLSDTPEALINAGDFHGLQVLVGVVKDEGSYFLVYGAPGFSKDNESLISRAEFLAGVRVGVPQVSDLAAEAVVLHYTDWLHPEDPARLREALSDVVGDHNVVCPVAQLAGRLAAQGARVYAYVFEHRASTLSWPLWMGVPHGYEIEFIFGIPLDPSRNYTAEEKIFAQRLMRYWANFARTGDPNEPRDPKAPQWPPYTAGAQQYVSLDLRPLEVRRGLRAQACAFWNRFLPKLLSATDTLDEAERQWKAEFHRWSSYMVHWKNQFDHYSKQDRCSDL

In the case of `Cc1nnc2n1-c1ccc(Cl)cc1C(c1ccccc1)=NC2`, the Potency entry in assay [1] is “inactive”. The Potency is 6.01 µM (active) in assay [2] and 21.3 µM [inconclusive] (active) in assay [3]. The max activation in [4] is -0.769%.
Take `F/C(COc1ccc2c(c1)[nH]c1ccccc12)=C1/CN2CCC1CC2`: the Potency in assay [5] was 22.4 µM (active).
Regarding `C[C@]12CCC(=O)C=C1C=C[C@@H]1[C@@H]2CC[C@@]2(C)[C@H]1CC[C@@]2(O)CCC(=O)O`, the Potency result in assay [6], in assay [7], in assay [10] and in assay [5] was “inactive” each time. Besides, the Potency in [2] was 9.1 µM (active); in [8] it was 3.62 µM (active); in assay [9] it was 12.7 µM (active). In [4], the max activation is 4.24%.
With `CCCC(C)C1(CC)C(=O)NC(=O)NC1=O` (stereo unspecified), the Potency entry in assay [3] and in assay [5] was “inactive” in each case. Moreover, the max activation in [4] was -2.06%.
As for `CCCCCc1cc(O)c2c(c1)OC(C)(C)[C@@H]1CCC(C)=C[C@@H]21`, the Potency is 3.76 µM (active) in assay [6] and 7.94 µM (active) in assay [5]. Also, the Potency result in assay [8], in assay [9] and in [10] was “inactive” each time. In assay [4], the max activation was -3.2%.
For the compound `C[C@]12CC[C@H]3[C@@H](CCC4=CC(=O)CC[C@@]43C)[C@@H]1CC[C@H]2O`, the Potency in assay [2] is 4.25 µM (active). The max activation in assay [4] is -0.613%.
On to `COC(=O)[C@@H]1[C@H]2CC[C@@H](C[C@H]1OC(=O)c1ccccc1)N2C`, for which the Potency result in assay [1], in assay [6], in [7], in assay [8], in [9] and in assay [10] was “inactive” throughout. The Potency result in [3] and in assay [5] was “inactive” each time.
As to `C[C@]12C[C@H]3S[C@H]3C[C@@H]1CC[C@@H]1[C@@H]2CC[C@]2(C)[C@@H](O)CC[C@@H]12`, the Potency was 11.4 µM (active) in [6], 0.0032 µM (active) in assay [8] and 0.0003 µM (active) in assay [9]. Besides, the Potency entry in assay [10] and in assay [5] was “inactive” each time. For the same compound, the max activation in [4] is 11.2%.
`CC1(C)[C@H](C=C(Cl)Cl)[C@H]1C(=O)OCc1c(F)c(F)cc(F)c1F`: the Potency entry in assay [2], in [3] and in assay [5] was “inactive” each time. Also, in assay [4], the max activation is 4.71%.
With `CC(=O)O[C@H]1C[C@H](O[C@H]2[C@@H](O)C[C@H](O[C@H]3[C@@H](O)C[C@H](O[C@H]4CC[C@@]5(C)[C@H](CC[C@@H]6[C@@H]5C[C@@H](O)[C@]5(C)[C@@H](C7=CC(=O)OC7)CC[C@]65O)C4)O[C@@H]3C)O[C@@H]2C)O[C@H](C)[C@H]1O[C@@H]1O[C@H](CO)[C@@H](O)[C@H](O)[C@H]1O`, the Potency in [6] was 0.75 µM (active); in assay [7] it was 0.301 µM (active). In [4], the max activation is 4.17%. For the same compound, the Potency entry in assay [5] was “inactive”.
With `NCCNCCNCCNCCN`, the Potency result in assay [11] is “inactive”.
On to `Oc1cccc[c]1[Hg][Cl]`, for which the Potency was 11.1 µM (active) in [6], 6.74 µM (active) in [7] and 4.22 µM (active) in assay [10]. Further, in assay [9], the Potency result was “inactive”. Besides, in assay [4], the max activation is -19.4%.
As to `CC(C)[C@@]1(NC(=O)[C@@H]2C[C@@H]3c4cccc5[nH]cc(c45)C[C@H]3N(C)C2)O[C@@]2(O)[C@@H]3CCCN3C(=O)[C@H](Cc3ccccc3)N2C1=O`, the Potency entry in assay [1] and in assay [2] was “inactive” throughout. For the same compound, in assay [6], the Potency is 0.841 µM (active). Besides, the max activation in assay [4] was -8.17%.
For `C=C[C@H]1CN2CC[C@H]1C[C@@H]2[C@@H](O)c1ccnc2ccccc12`, the Potency in [6] is 8.41 µM (active). The Potency entry in [2] and in assay [5] was “inactive” in each case. In [4], the max activation is -2.95%.
In the case of `CNC1(c2ccccc2Cl)CCCCC1=O` (stereo unspecified), the Potency entry in [1], in assay [2] and in assay [3] was “inactive” each time. For the same compound, the max activation in assay [4] is -2.7% and 3.43%.
Take `CC(=O)O[C@H]1C[C@H](O[C@H]2[C@@H](O)C[C@H](O[C@H]3[C@@H](O)C[C@H](OC4CC[C@@]5(C)[C@H](CC[C@@H]6[C@@H]5CC[C@]5(C)[C@@H](C7=CC(=O)OC7)CC[C@]65O)C4)O[C@@H]3C)O[C@@H]2C)O[C@H](C)[C@H]1O[C@@H]1O[C@H](CO)[C@@H](O)[C@H](O)[C@H]1O` (stereo partly specified): the Potency in assay [6] was 0.393 µM (active); in [10], 1.68 µM (active). Also, in assay [4], the max activation was -3.5%. Also, the Potency result in [5] is “inactive”.
`CN1[C@@H]2CC[C@H]1CC(OC1c3ccccc3CCc3ccccc31)C2` (stereo partly specified): the Potency result in [2] and in assay [5] was “inactive” in each case. Besides, in assay [4], the max activation was -2.13%.
